The values that follow come from PubChem BioAssay (NCI).

About 83,000 compounds went through this panel and 20% of them were active in at least one assay; those are over-represented in the sample as a whole.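 Assay: single dose, 48 h. Readout: percent growth (0 = no net growth; negative = cell death). Active: <10.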 Unmarked numbers belong to inactive results. Calls of active or inactive are those of the source.

Experiment in all cases: NCI-60 one-dose screen, 48 h (100 = growth as untreated, 0 = no growth, -100 = all killed)
Assay [1] concerns HCT-15 colon. The settings on record: 10 µM.
Assay [2] concerns HT29 colon. The settings on record: 10 µM.
Assay [3] relates to SNB-75 CNS. The settings on record: 10 µM.
In assay [4] the test system is SNB-19 CNS. The following applies: 10 µM.
The test system of assay [5] is U251 CNS. The settings on record: 10 µM.
Assay [6] concerns PC-3 prostate. The settings on record: 10 µM.
Assay [7] relates to SK-MEL-5 melanoma. The following applies: 10 µM.
Assay [8] concerns UACC-62 melanoma. The following applies: 10 µM unless noted.
The subject of assay [9] is LOX IMVI melanoma. The settings on record: 10 µM.
The subject of assay [10] is SK-MEL-28 melanoma. The settings on record: 10 µM.
The test system of assay [11] is SK-MEL-2 melanoma. The settings on record: 10 µM.
Assay [12] concerns EKVX NSCLC. The following applies: 10 µM.
Assay [13] has as its system SN12C renal. The following applies: 10 µM.
The subject of assay [14] is UO-31 renal. The settings on record: 10 µM.
Assay [15] concerns ACHN renal. The following applies: 10 µM.
The subject of assay [16] is CAKI-1 renal. The settings on record: 10 µM.
Assay [17] has as its system A498 renal. The settings on record: 10 µM.
Assay [18] concerns CCRF-CEM leukemia. The settings on record: 10 µM.
The test system of assay [19] is MOLT-4 leukemia. The settings on record: 10 µM.
In assay [20] the test system is TK-10 renal. The settings on record: 10 µM unless noted.

For `Cc1ccccc1N=C(c1ccccc1)C1C(=O)c2ccccc2C1=O`, the growth in [1] was 58.7%; in [2], 75.9%; in assay [3], 90%; in [4], 97.1%; in assay [5], 87.7%; in assay [6], 59.8%. The growth in [7] is -0.209% (active); in [8], 63.1%; in assay [9], 85.9%; in assay [10], 89.4%; in assay [11] it was 59.9%; in assay [12], 88.9%. Also, the growth is 90.9% in assay [13]; 82.5% in assay [14]; 88.3% in assay [15]; 84.6% in assay [16]; -13.7% (active) in [17]; 65.1% in assay [18]. The growth in assay [19] is 56.4%.
Consider `Clc1ccc(-c2n[nH]c3c2Cc2ccccc2-3)cc1Cl`, for which the growth in [1] was 87.8%; in assay [2], 106%; in assay [3] it was 84.9%; in assay [4], 93.8%; in assay [5], 97.9%; in [6] it was 92.4%. The growth in assay [7] is 95.6%; in assay [8] it was 91.2%; in assay [9] it was 97.4%; in assay [10] it was 114%; in assay [11], 99.6%; in assay [12], 86.3%. Besides, the growth is 94.1% in [13]; 72.4% in assay [14]; 101% in assay [20]; 100% in [15]; 110% in assay [17]; 89.2% in assay [18]. Moreover, in assay [19], the growth is 91.4%.
As for `Cc1cc2ccccc2c(O)c1C#N`, the growth in [1] was 92.2%; in assay [2] it was 123%; in assay [3], 78.3%; in [4] it was 100%; in assay [5] it was 109%; in assay [6] it was 105%. Besides, the growth in assay [7] was 104%; in assay [8] it was 97.7%; in assay [9], 94.4%; in [10], 115%; in [11] it was 112%; in assay [12], 108%. Further, the growth in assay [13] is 95.3%; in assay [20] it was 110%; in assay [15], 99.1%; in assay [16] it was 115%; in assay [17] it was 107%; in assay [18] it was 104%. For the same compound, the growth in assay [19] was 108%.
As to `CCN=c1cc2sc3cc(NCC)c(C)cc3nc-2cc1C`, the growth was 8.95% (active) in [1]; 16.7% in assay [2]; 52% in [3]; 4.67% (active) in assay [4]; 10.7% in assay [5]; 3.93% (active) in assay [6]. Moreover, the growth is -56.9% (active) in [7]; 61.3% in assay [8]; 2.17% (active) in assay [9]; 60.4% in assay [10]; 26.5% in assay [11]; -7.52% (active) in assay [12]. Besides, the growth in assay [13] is -83.1% (active); in assay [14], 40.5%; in assay [15] it was 53%; in [16], -56% (active); in assay [17], 47.7%; in assay [18], 14%. Further, the growth in assay [19] was 8.77% (active).
Take `COC(=O)C(O)c1ccccc1` (stereo not given): the growth is 105% in [1]; 122% in assay [2]; 93% in assay [3]; 102% in [4]; 104% in [5]; 94.6% in assay [6]. Besides, the growth in assay [7] is 104%; in assay [8], 94.1%; in [9] it was 107%; in assay [10], 103%; in [11], 103%; in assay [12] it was 119%. The growth in [13] was 97%; in assay [20] it was 106%; in [15], 100%; in [16], 114%; in assay [17], 132%; in assay [18] it was 98.1%. Moreover, the growth in [19] is 105%.
As for `Cc1ccc(Cl)cc1NC(=O)N(C)CCO`, the growth in assay [1] is 110%; in assay [2], 133%; in assay [3], 126%; in assay [4], 101%; in assay [5], 102%; in assay [6] it was 96%. The growth in [7] was 101%; in assay [8], 109%; in assay [9] it was 107%; in [10] it was 145%; in assay [11], 97.4%; in [12] it was 116%. Moreover, the growth in [13] was 105%; in [14], 76%; in assay [20], 126%; in assay [15], 103%; in assay [17], 111%; in assay [18], 98.7%. For the same compound, the growth in [19] was 97.5%.
As for `N#Cc1ccc(NC(=O)Nc2cccc(C#N)c2)cc1`, the growth in assay [1] is 67.4%; in assay [2] it was 97.3%; in assay [3], 97.8%; in assay [4], 103%; in assay [5] it was 91.8%; in [6] it was 57.3%. The growth in assay [7] was 81.8%; in assay [8] it was 93.7%; in assay [9], 91.6%; in [10], 108%; in [11] it was 97.3%; in [12], 94.5%. Also, the growth in [13] was 94%; in assay [14] it was 75.6%; in [20], 113%; in assay [15], 92.5%; in assay [17], 86%; in [18], 72.4%. Moreover, in assay [19], the growth was 78.7%.
Consider `C#Cc1cccc(NC(=O)c2ccc(Cl)cc2Cl)c1`, for which the growth is 87.6% in assay [1]; 100% in assay [2]; 106% in [3]; 97.3% in assay [4]; 91.3% in assay [5]; 82.6% in assay [6]. Besides, the growth is 91.1% in assay [7]; 87.9% in [8]; 98.5% in assay [9]; 102% in assay [10]; 98.6% in assay [11]; 91.3% in assay [12]. For the same compound, the growth in assay [13] is 95.7%; in assay [14], 91.7%; in assay [20], 106%; in [15], 93.5%; in [17], 102%; in assay [18] it was 88.2%. Further, in assay [19], the growth was 82.1%.
For `O=C(Cc1ccccc1)Cc1ccccc1`, the growth was 103% in assay [1]; 108% in [2]; 99.5% in assay [3]; 101% in assay [4]; 96.7% in assay [5]; 103% in assay [6]. Moreover, the growth is 96.5% in [7]; 97% in [8]; 103% in assay [9]; 108% in assay [10]; 90.1% in assay [11]; 104% in assay [13]. The growth was 98% in [14]; 98.1% in [15]; 97.9% in assay [16]; 101% in assay [17]; 98.3% in assay [18]; 96.7% in assay [19].
